Measured values: PubChem BioAssay (NCI)
About 83,000 compounds went through this panel and 20% of them were active in at least one assay; those are over-represented in the sample as a whole.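 Method: cells in 96-well plates; compound added at one concentration; 48 h incubation; percent growth measured; values under 10 scored active.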 Values without a mark were called inactive. Calls of active or inactive are those of the source.

Tests used:
Test in all cases: NCI-60 one-dose screen, 48 h (100 = growth as untreated, 0 = no growth, -100 = all killed)
Conditions in all cases: 10 µM unless noted
HCT-15 colon = tested on: HCT-15 colon
HT29 colon = tested on: HT29 colon
SNB-75 CNS = tested on: SNB-75 CNS
SNB-19 CNS = tested on: SNB-19 CNS
U251 CNS = tested on: U251 CNS
PC-3 prostate = tested on: PC-3 prostate
SK-MEL-5 melanoma = tested on: SK-MEL-5 melanoma
UACC-62 melanoma = tested on: UACC-62 melanoma
LOX IMVI melanoma = tested on: LOX IMVI melanoma
SK-MEL-28 melanoma = tested on: SK-MEL-28 melanoma
SK-MEL-2 melanoma = tested on: SK-MEL-2 melanoma
EKVX NSCLC = tested on: EKVX NSCLC
SN12C renal = tested on: SN12C renal
UO-31 renal = tested on: UO-31 renal
TK-10 renal = tested on: TK-10 renal
ACHN renal = tested on: ACHN renal
CAKI-1 renal = tested on: CAKI-1 renal
A498 renal = tested on: A498 renal
CCRF-CEM leukemia = tested on: CCRF-CEM leukemia
MOLT-4 leukemia = tested on: MOLT-4 leukemia

Compound	growth (HCT-15 colon)	growth (HT29 colon)	growth (SNB-75 CNS)	growth (SNB-19 CNS) [%]	growth (U251 CNS)	growth (PC-3 prostate)	growth (SK-MEL-5 melanoma)	growth (UACC-62 melanoma)	growth (LOX IMVI melanoma)	growth (SK-MEL-28 melanoma)	growth (SK-MEL-2 melanoma)	growth (EKVX NSCLC)	growth (SN12C renal)	growth (UO-31 renal)	growth (TK-10 renal)	growth (ACHN renal)	growth (CAKI-1 renal)	growth (A498 renal)	growth (CCRF-CEM leukemia)	growth (MOLT-4 leukemia)
Cc1nn(-c2cccc(Cl)c2)c(C)c1N=Nc1ccc(Br)cc1	94.4%	74.7%	91.9%	97.9	92.5%	80.9%	97.5%	81.7%	101%	92.3%	102%	87.5%	94.4%	86.5%	90.1%	92%	86.7%	83%	97.3%	98.9%
O=C(N/N=C/c1ccccc1O)c1ccncc1	28.5%	42.7%	86.2%	66.6	39.2%	69.5%	75.5%	33.5%	50.8%	61.1%	55.9%	36.9%	78%	33.5%	57.7%	56.8%	41.3%	87.7%	29.1%	9.31% (active)
COc1cc(NCC(O)CN(CC(C)C)CC(C)C)c2ncccc2c1 (stereo not drawn)	80.1%	77.9%	82.8%	90.1	80.7%	58.6%	86.1%	76.9%	83.6%	75.3%	100%	93.2%	84.6%	88.6%	113%	87.6%	99.2%	70%	57.8%	74.9%
COc1cc(CN2CCC(N3CCCC3=O)c3ccccc32)cc(OC)c1OC (stereo not drawn)	108%	80.5%	84.1%	83.6	85.5%	66%	40.5%	64.4%	76.3%	98.2%	89.8%	66.1%	79.7%	56%	86.3%	91.3%	70.7%	63.6%		72.4%
C=CCN(CC#N)CC=C	116%	94.5%	96.2%	109	100%	91%	94.9%	102%	101%	104%	117%	100%	102%	92.4%	103%	109%	107%	112%		102%
Cc1cc(O)ccc1Sc1ccccc1[N+](=O)[O-]	92.7%	94.3%	94.8%	91.6	94.2%	82.3%	91.1%	76%	84.1%	101%	99.4%	74.8%	92.3%	52.7%	90.6%	87.4%	89.8%	87.6%	93.5%	115%
N/C(=N\OC(=O)c1ccccc1)C(Cc1ccccc1)C(=O)NOC(=O)c1ccccc1 (stereo not drawn)	33.2%	85.7%	4.73% (active)	56.8	-71% (active)	43%	72.2%	71.2%	-81.2% (active)	89.6%	89.7%	59.2%	68.8%	-59.5% (active)	78.3%	15.1%	-44.6% (active)	59.5%	9.98% (active)	35.2%
C=C1C(=O)O[C@H]2[C@H]1CC/C(COC(=O)NCc1cn(C)c3ccccc13)=C\CC[C@@]1(C)O[C@@H]21	-45.8% (active)	-62% (active)	50%	54.2	0.165% (active)	8.71% (active)	10.6%	-41% (active)	-65% (active)	-14.6% (active)	-2.82% (active)	29.6%	2.93% (active)	-88.3% (active)	-47.8% (active)	-36.2% (active)	-18.7% (active)	63.4%	-13.3% (active)	-15.4% (active)
COc1ccc2nc(C)cc(Sc3nc4ccccc4s3)c2c1	29.2%	26.2%	46.4%	62	39.6%	52.9%	35.2%	47.3%	29.4%	62.7%	-99.6% (active)	42.1%	40.5%	16.7%	61.4%	33.7%	-41.8% (active)	40.7%	7.21% (active)	-21.2% (active)
CCN(CC)c1ccc(/C=N/NC(=O)C[N+](C)(C)C)cc1	101%	103%	93.8%	113	102%	95.7%	104%	101%	97%	108%	137%	94.2%	105%	108%	95.2%	105%	101%	92.3%	90.9%	22.1%
CC(C)(C)c1ccc(OC(=O)Nc2ccccc2)cc1	104%	101%	106%	109	101%	96.3%	104%	110%	102%	122%	103%	111%	100%	87%	98.7%	102%	104%	97.7%	87.1%	56.6%
O=C(/C=C/c1cn(-c2ccccc2)nc1-c1ccccc1)OCc1cn(-c2cccc([N+](=O)[O-])c2)nn1	95.2%	86.3%	74.3%	87.8	78.3%	67.4%	100%	73.5%	90.1%	92.1%	87.8%	85.9%	92.7%	68.7%	98.6%	90.1%	82.5%	66.7%	81.1%	85.8%
Cn1c(=O)c2c(nc(N/N=C/c3ccccc3Cl)n2C)n(C)c1=O	105%	93.6%	93.6%	108	101%	99.3%	109%	104%	98.2%	122%	81.6%	106%	99%	81.5%	101%	103%	97.8%	170%	94.5%	95.7%
COc1ccc2nc(-c3ccc(-c4noc(-c5ccc(Cl)cc5)n4)cc3)[nH]c2c1	75.8%	82%	31.8%	95.6	78.2%	67.1%	78.8%	58.3%	57.3%	79.7%	100%	91.2%	77.7%	55.8%	120%	77.9%	92.1%	90.7%	57%	79%
Cc1ccncc1NC=O	104%	111%	103%	102	101%	99%	101%	101%	104%	112%	108%	101%	110%	96.2%	102%	115%	95.8%	103%	104%	108%
CNC(=O)c1c(NC(=O)c2cccc(C(F)(F)F)c2)sc2c1CCC(=O)C2	-37% (active)	4.59% (active)	-7.71% (active)	13.8	2.7% (active)	-46.4% (active)	-68.3% (active)	-41.1% (active)	-49.6% (active)	7.1% (active)	-16.5% (active)	4.31% (active)	3.13% (active)	-94.3% (active)	32.1%	-66.9% (active)	-22.5% (active)	-5.84% (active)	-0.844% (active)	-7.92% (active)
